The text below walks through data of the supplement of paper PMC8540655.

In this experiment the test system is Aedes aegypti larvae. Nature of the experiment: larval motility relative to same well at 0 h (fraction); higher = more motile (less active compound), active = 0.4 or less. Particulars: 10 µM; 2 h. The gist of the method: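 Each 96-well plate held about 10 Aedes aegypti larvae per well in 100 µL, along with solvent and larvicide control wells. Compounds were present at 10 µM with 1% v/v DMSO, and INVAPP recorded 200-frame movies at 100 ms intervals at 0, 2 and 24 h. Relative motility divides each well's score by its baseline score from the first recording, with the median taken across independent larval batches, of which there were three.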
With `NC(=O)C(c1ccccc1)(c1ccccc1)[C@H]1CCCN(CCc2ccc3c(c2)CCO3)C1`, the larval motility was 0.612 (inactive).

`CC(C)Nc1ncnc2c1cnn2-c1ccc(Cl)cc1`: the larval motility is 0.689 (inactive).

Regarding `O=C(NC(=O)N1CCCc2ccccc21)c1cccc(Cl)c1`, the larval motility is 0.838 (inactive).

Turning to `Cc1nc2ccc(Cl)cc2c(-c2ccccc2)c1CC(=O)O`, the larval motility is 0.615 (inactive).

In the case of `O=C(CCCC(F)(F)F)N1CCC(c2nc(-c3nccs3)no2)CC1`, the larval motility is 0.824 (inactive).

As for `CNC(=O)C1O[C@@H](n2cnc3c(NCc4cccc(I)c4)nc(Cl)nc32)[C@H](O)[C@@H]1O` (some centres undefined), the larval motility was 0.688 (inactive).

`O=C(NO)C1(CS(=O)(=O)c2ccc(Oc3ccc(Cl)cc3)cc2)CCOCC1`: the larval motility is 0.471 (inactive).

Turning to `Cn1cc(NC(=O)c2cc(NC(=O)c3ccc(/C=C/c4cnc5ccccc5c4)cc3)cn2C)cc1C(=O)NCCN1CCOCC1`, the larval motility is 1.3 (inactive).

`CN(Cc1ccc(C(C)(C)C)cc1)Cc1cccc2ccccc12`: the larval motility is 0.508 (inactive).

For the compound `COc1ccc(-n2cnc3cc(NCc4ccco4)ccc32)cc1`, the larval motility is 0.835 (inactive).

Consider `NC(=S)N/N=C/c1ncccc1N`, for which the larval motility is 0.987 (inactive).

Consider `Oc1cc(-c2cccc3ccccc23)[nH]n1`, for which the larval motility was 0.626 (inactive).

For `C=CCN(C(=O)OCc1ccc([N+](=O)[O-])cc1)C1CCN(CC[C@](C)(CN(C)S(=O)(=O)c2ccccc2)c2ccccc2)CC1`, the larval motility is 0.847 (inactive).

Turning to `O=C(NC(=O)N1CCCc2ccccc21)c1ccc(Cl)cc1Cl`, the larval motility was 0.529 (inactive).

For the compound `CSC[C@H]1CN(Cc2c[nH]c3c(N)ncnc23)C[C@@H]1O`, the larval motility was 1.02 (inactive).

For `NC(=O)c1ccccc1NC(=O)c1ccc(C(=O)Nc2ccccc2C(N)=O)cc1`, the larval motility was 0.724 (inactive).

On to `O=C(CSc1nnc(Br)n1-c1ccc(C2CC2)c2ccccc12)Nc1ccc(C(=O)O)cc1Cl`, for which the larval motility was 0.815 (inactive).

In the case of `CCNC(=O)Nc1cc2c(-c3ccnc(C)c3)ccc(CNC(=O)OC)c2cn1`, the larval motility was 0.695 (inactive).

As to `N#Cc1c(F)c(Cl)c(NCc2ccccc2)c(C#N)c1F`, the larval motility is 0.585 (inactive).

As for `CN(O)C(=O)c1cc2c(CN3CCC[C@H]3C(N)=O)cn(Cc3ccc(F)cc3)c2cn1`, the larval motility is 0.668 (inactive).

Take `NNC(=O)c1ccncc1`: the larval motility is 0.924 (inactive).

As to `O=S(=O)(Nc1ccccc1)c1ccc(NC(=S)Nc2ccccc2)cc1`, the larval motility was 0.779 (inactive).

`CNc1nc(=O)[nH]cc1F`: the larval motility is 0.634 (inactive).

For the compound `CC(C)N(c1cc(-c2ccccc2)sc1C(=O)O)C(=O)[C@H]1CC[C@H](C)CC1`, the larval motility is 0.697 (inactive).

`Nc1nc(O)c2ncn(COCCO)c2n1`: the larval motility is 0.732 (inactive).

Take `CN(C(=O)C1(c2ccc(Cl)cc2)CCC1)c1ccccc1`: the larval motility was 1.1 (inactive).

With `Cc1ccc(NC(=O)c2ccc(CN3CCN(C)CC3)cc2)cc1Nc1nccc(-c2cccnc2)n1`, the larval motility is 0.64 (inactive).

For the compound `CC(C)Oc1ccc(-n2cnc3cc(/C=C\c4ccc(C(C)(C)O)cc4)ccc32)cc1`, the larval motility was 0.656 (inactive).

With `COc1ccc(OCc2ccc(COc3c(Cl)cccc3Cl)cc2)c(Cl)c1`, the larval motility was 1.19 (inactive).

With `CCCCCCCCC(CP(=O)(O)C(C)N)C(=O)O` (centres undefined), the larval motility was 0.654 (inactive).

`COCCn1cnc2c(=O)[nH]c(Nc3ccccc3)nc21`: the larval motility was 0.921 (inactive).

Consider `COc1nc2ccc(Br)cc2cc1[C@@H](c1ccccc1)[C@@](O)(CCN(C)C)c1cccc2ccccc12`, for which the larval motility is 0.838 (inactive).

As for `O=C(Nc1ccc(Cl)c(C(F)(F)F)c1)C(CCCl)C(=O)Nc1ccc(Cl)c(C(F)(F)F)c1`, the larval motility is 0.848 (inactive).

As for `O=[N+]([O-])/C(Br)=C/c1ccc(Br)o1`, the larval motility was 1.13 (inactive).

Take `Cc1ccc(Oc2ccccc2-c2csc(NC3=NCCCN3)n2)c(C)c1`: the larval motility was 0.774 (inactive).

With `Cc1c(OCC(F)(F)F)ccnc1CS(=O)c1nc2ccccc2[nH]1` (centres undefined), the larval motility was 1.17 (inactive).

In the case of `O=S(=O)(NCB(O)O)c1cc2c(Cl)ccc(Cl)c2s1`, the larval motility was 0.568 (inactive).

In the case of `Nc1cnn(C2OC(CO)C(O)C2O)c(=O)n1` (centres undefined), the larval motility is 1.16 (inactive).

For the compound `C[C@@H](O)[C@H](N)C(=O)NS(=O)(=O)c1cccc(-c2ccc3[nH]ncc3c2)c1`, the larval motility is 0.665 (inactive).
